The record followed here is ChEMBL document CHEMBL3988442, “University of Dundee, Small-Polar-MMV Screening Library” (2021).

The target of assay [1] is T1, Aspartate--tRNA(Asp/Asn) ligase (Mycobacterium tuberculosis (strain ATCC 25618 / H37Rv)) (UniProt P9WFW3). Also: in the data most compounds retested in dose-response had high values.
T1 sequence (whole entry): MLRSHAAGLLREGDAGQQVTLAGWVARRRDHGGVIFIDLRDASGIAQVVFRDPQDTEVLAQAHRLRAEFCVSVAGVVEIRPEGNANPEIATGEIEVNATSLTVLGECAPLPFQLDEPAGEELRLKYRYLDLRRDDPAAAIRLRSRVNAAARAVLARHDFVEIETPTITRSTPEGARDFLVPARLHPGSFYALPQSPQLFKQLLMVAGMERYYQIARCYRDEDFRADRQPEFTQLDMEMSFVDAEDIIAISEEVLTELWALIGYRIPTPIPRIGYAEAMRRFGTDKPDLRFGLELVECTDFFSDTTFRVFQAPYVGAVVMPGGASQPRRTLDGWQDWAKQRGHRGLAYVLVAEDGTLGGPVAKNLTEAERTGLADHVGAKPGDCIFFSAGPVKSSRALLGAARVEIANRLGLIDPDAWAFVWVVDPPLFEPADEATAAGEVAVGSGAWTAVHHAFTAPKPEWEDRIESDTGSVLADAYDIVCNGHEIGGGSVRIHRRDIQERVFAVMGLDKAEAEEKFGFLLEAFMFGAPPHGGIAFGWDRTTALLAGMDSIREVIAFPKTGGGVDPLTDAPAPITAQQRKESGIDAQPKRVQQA
In words: Assay for Asp RNA synthetase-1 from Mycobacterium tuberculosis. Type of assay: functional. Also noted: scale not given: direction of the effect not stated beside the values. As to conditions: 30 µM.

Assay [2] addresses Shiga toxin 2 (Escherichia coli O157:H7) (UniProt P09385+P09386). In words: E. coli 0.157:H7 Shiga Toxin SOP - stx2 screening assay. Format: functional. Also noted: scale not given: direction of the effect not stated beside the values. The following applies: 30 µM.

On to `CC(C)N(C)CCCNC(=O)c1cnc(-c2ccccc2)nc1`, for which the results for the Percent Effect in assay [1] and in assay [2] were 3.09% and -37.7%, respectively.

For `COCCO[C@H]1CCN(C(=O)c2ccno2)[C@H]1Cc1cnn(C)c1`, the Percent Effect in assay [1] was -3.56%; in assay [2], -13.7%.

Regarding `Cc1nc[nH]c1CN1C[C@@H]2CC[C@H](C1)N(C(=O)CCc1cnn(C)c1)C2`, the Percent Effect in assay [1] is 0.752%; in assay [2], 5.79%.

As for `CN(C)C1CCN(C(=O)NCc2ccc(Cn3cncn3)cc2)CC1`, the results for the Percent Effect in assay [1] and in assay [2] were -3.07% and -19.9%, respectively.

In the case of `Cc1cc(NC(=O)CN2CCN(c3nccs3)C(C)C2)n(C)n1` (stereo not given), the Percent Effect came to 7.92% in assay [1] and 7.19% in assay [2].

For `N#CC1(C(=O)NCCCNc2ccc(C(F)(F)F)cn2)CCCC1`, the Percent Effect in assay [1] stood at 2.12%; in assay [2] it was 21.2%.

Take `CC(NC(=O)C1=NN(C)C(=O)CC1)c1ccc(F)cc1F` (stereo not given): the Percent Effect in assay [1] was -4.46%; in assay [2], -6.55%.

As to `O=C(c1cccc(NCCO)c1)N1CCOCC1`, the Percent Effect was 7.13% in assay [1] and -69.6% in assay [2].

In the case of `COCC1c2c(cnn2CC2CC2)CCN1Cc1ccc(OC)cc1` (stereo not given), the Percent Effect in assay [1] turned out to be 0.786%; in assay [2], 4.64%.

As to `CN(CC1(O)CCCN(c2ccccn2)C1)C(=O)Cc1ccsc1` (stereo not given), the Percent Effect stood at 1.53% in assay [1] and 13.7% in assay [2].

For `O=C(CNCCn1cccn1)NCC1(c2ccccc2)CC1`, the Percent Effect in assay [1] came out at 1.09%; in assay [2] it was 13.4%.

Regarding `Cn1cc(N2CC3(CCN(CC4CCOCC4)CC3)OCC2=O)cn1`, the Percent Effect is -2.85% in assay [1] and -32.8% in assay [2].

On to `Cc1ccc(NC2CCN(C(=O)COc3cccnc3)CC2)nn1`, for which the Percent Effect is -4.47% in assay [1] and -129% in assay [2].

As for `O=C(c1ccnnc1)N1C[C@@H](OCC2CCOCC2)[C@H]2OCCC[C@H]21`, the Percent Effect in assay [1] is -5.57%; in assay [2], -14.6%.

Consider `COc1ccc(CN2CCn3c(CNS(C)(=O)=O)nnc3C2)cc1`, for which the Percent Effect was 1.39% in assay [1] and -6.04% in assay [2].

Regarding `O=C(Cc1cccnc1)N1CCC2(CC1)CCN(C1CCOCC1)C2`, the Percent Effect is 1.28% in assay [1] and -40.8% in assay [2].

As for `Cn1cc(-c2csc(CN3CCOCC3)n2)cn1`, the values for the Percent Effect in assay [1] and in assay [2] were -7.74% and 2.01%, respectively.

In the case of `Fc1ccc(-c2nnc(CN3CCn4c(nnc4C4CC4)C3)o2)cc1`, the Percent Effect is 3.19% in assay [1] and -26.1% in assay [2].

As for `CC(C)[C@H](NC(=O)NC1CCS(=O)(=O)C1)C(=O)Nc1cccnc1` (stereo not given in full), the Percent Effect was -0.929% in assay [1] and -52.8% in assay [2].

Turning to `O=C1C[C@H]2[C@@H](CCN2C(=O)c2ccccc2)N1CCN1CCOCC1`, the Percent Effect in assay [1] is -3.74%; in assay [2], -0.799%.

For `CC(=O)Nc1nc(C(=O)N2CCCC2Cn2cc(C)cn2)cs1` (stereo not given), the Percent Effect is -1.84% in assay [1] and 20.3% in assay [2].

Consider `Cc1ccc(Cn2ccc(NS(C)(=O)=O)n2)cc1`, for which the values for the Percent Effect in assay [1] and in assay [2] were 2.05% and -19.8%, respectively.

With `CC(C)CCN1CCN(Cc2nc(C3CC3)no2)CC1`, the figures for the Percent Effect in assay [1] and in assay [2] were 0.0141% and -32%, respectively.

Take `c1ccc(Cn2cc3c(n2)C(COCC2CC2)OCC3)nc1` (stereo not given): the Percent Effect in assay [1] was 4.12%; in assay [2], -12.1%.

`COCCN(C)C[C@@H]1CN(C(=O)c2cccc(C(F)(F)F)c2)C[C@@H]1CO`: the results for the Percent Effect in assay [1] and in assay [2] were -4.52% and 8.62%, respectively.

With `CC(C)(C)c1noc(CN2CCCN(Cc3cccs3)CC2)n1`, the results for the Percent Effect in assay [1] and in assay [2] were -4.01% and -1.06%, respectively.

Take `O=C(CSC1=NS(=O)(=O)c2cc(F)ccc2N1)c1ccc(Cl)cc1`: the values for the Percent Effect in assay [1] and in assay [2] were 5.12% and -0.176%, respectively.

On to `COC(=O)c1cccc(NS(=O)(=O)c2cnc(NC(C)=O)s2)c1`, for which the figures for the Percent Effect in assay [1] and in assay [2] were -3.37% and -26.3%, respectively.

As for `CN(Cc1ncc(C(C)(C)C)o1)C1CCCN(c2cccnn2)C1` (stereo not given), the figures for the Percent Effect in assay [1] and in assay [2] were 0.143% and -9.94%, respectively.

On to `Cn1cccc1C(=O)N1CCc2ncc(Cn3cccn3)n2CC1`, for which the Percent Effect in assay [1] was -0.291%; in assay [2], -19.1%.

As for `COC(=O)CC(c1ccccc1)c1oc(C)cc(=O)c1O` (stereo not given), the Percent Effect in assay [1] was -2.11%; in assay [2], -6.67%.

In the case of `CC(C)NC(=O)COc1nc(C(C)(C)C)no1`, the Percent Effect is 0.301% in assay [1] and 2.21% in assay [2].

In the case of `Cc1cccc(C2(NC(=O)CCN3C(=O)CCC3=O)CCCC2)c1`, the figures for the Percent Effect in assay [1] and in assay [2] were -6.14% and 10.2%, respectively.

Turning to `CN1C(=O)C(c2cccnc2)CC12CCN(C(=O)c1cccn1C)CC2` (stereo not given), the results for the Percent Effect in assay [1] and in assay [2] were 0.99% and -12.3%, respectively.

With `COCCN1CC[C@H](O)[C@@H]1Cc1ccccc1`, the Percent Effect is -4.18% in assay [1] and -34.6% in assay [2].

For the compound `CCN(Cc1ccc2c(c1)OCCO2)C(=O)NC(C)Cn1ccnc1` (stereo not given), the Percent Effect is 5.58% in assay [1] and -4.95% in assay [2].

As for `O=C(CCc1cccs1)N1CCC(N2CCNC2=O)CC1`, the Percent Effect in assay [1] was -2.08%; in assay [2] it was -4.13%.

For `CN(Cc1nnc(C2CC2)n1C)C(=O)c1ccnc(OC2CCC2)c1`, the Percent Effect in assay [1] is -0.39%; in assay [2], 3.48%.

`Cc1ccc(C)c(NC(=O)N(C)Cc2cnn(C)c2)c1`: the values for the Percent Effect in assay [1] and in assay [2] were -1.13% and 19.8%, respectively.

In the case of `Cc1cccc(-n2cc(C(=O)N3CCCC(n4cccn4)C3)nn2)c1` (stereo not given), the Percent Effect was 1.99% in assay [1] and -13.8% in assay [2].

For the compound `CCOc1ccc(C#N)cc1NCC(=O)Nc1cc(F)ccc1F`, the Percent Effect in assay [1] is -5.91%; in assay [2], 5.62%.

Consider `O=C(Nc1ccc(F)c(Br)c1)N1CCCC1`, for which the figures for the Percent Effect in assay [1] and in assay [2] were 4.74% and -23.1%, respectively.

For the compound `COCCc1noc(CN2CCCC2Cn2cc(C)cn2)n1` (stereo not given), the Percent Effect was -2.48% in assay [1] and -2.29% in assay [2].

For `Cn1ncc2c1C(COCC1CC1)CN(Cc1ccoc1)C2` (stereo not given), the values for the Percent Effect in assay [1] and in assay [2] were -4.51% and -1.73%, respectively.

As for `Cc1csc2ncc(-c3ccnc(N4CCCC[C@@H]4CO)n3)c(=O)n12`, the Percent Effect was -2.34% in assay [1] and -17.1% in assay [2].

With `O=c1c2ccccc2nc2n1C(CSc1ccc(Cl)cc1Cl)CN2` (stereo not given), the Percent Effect in assay [1] came out at 4.53%; in assay [2], 9.69%.

As for `CN(Cc1ccco1)[C@@H]1CN(Cc2ccco2)[C@@H]2CCCO[C@H]12`, the Percent Effect in assay [1] was -1.66%; in assay [2], 0.222%.

`CCS(=O)(=O)c1ccccc1N1CCC(NC(C)=O)CC1`: the Percent Effect in assay [1] was -0.991%; in assay [2] it was 11.9%.

As to `Cc1noc(NC(=O)c2ccc(Br)s2)n1`, the Percent Effect in assay [1] came to 2.08%; in assay [2], 49.8%.

Turning to `O=C(Nc1cc(F)ccc1OCC1CCCO1)c1ccccn1` (stereo not given), the Percent Effect in assay [1] came to 2.54%; in assay [2] it was 37.1%.
